The panel holds about 83,000 compounds, 20% with a hit somewhere; the sample as a whole holds those more often.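 For each line, cells grew in 96-well plates with the test compound present at a single concentration for 48 hours.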 The source made the active and inactive calls. Rule for the calls: active = growth percent below 10; inactive = the rest.
Columns and labels:
Test in all cases: NCI-60 one-dose screen, 48 h (100 = growth as untreated, 0 = no growth, -100 = all killed)
Settings in all cases: 10 µM unless noted
[1] = system: DU-145 prostate
[2] = system: K-562 leukemia
[3] = system: MALME-3M melanoma
[4] = system: MDA-MB-231 breast
[5] = system: RXF 393 renal
[6] = system: SF-268 CNS
[7] = system: SF-295 CNS
[8] = system: SF-539 CNS
[9] = system: UACC-257 melanoma
[10] = system: M14 melanoma
[11] = system: HCT-15 colon
[12] = system: HT29 colon
[13] = system: SNB-75 CNS
[14] = system: SNB-19 CNS
[15] = system: U251 CNS
[16] = system: PC-3 prostate
[17] = system: SK-MEL-5 melanoma
[18] = system: UACC-62 melanoma
[19] = system: LOX IMVI melanoma
[20] = system: SK-MEL-28 melanoma

Measured: growth

COc1ccc(/C=c2\nc3n(-c4ccccc4)c4nc5c6c(sc5c(=N)n4n-3c2=O)CCCC6)cc1
inactive: [1] 104% | [2] 67.2% | [3] 97.4% | [4] 59.9% | [5] 98.4% | [6] 88.8% | [7] 98.4% | [8] 94.9% | [9] 106% | [10] 96.7% | [11] 40.7% | [12] 109% | [13] 42.9% | [14] 84.9% | [15] 87.5% | [16] 63.5% | [17] 70.8% | [18] 74.1% | [19] 91.2% | [20] 102%

Cc1ccc(-n2c(-c3ccccc3)c(-c3ccccc3)c3c(SCC(=O)n4[nH]c(N)cc4=O)ncnc32)cc1
inactive: [1] 108% | [2] 77.1% | [3] 97.6% | [4] 83.3% | [5] 96.6% | [6] 107% | [7] 89.3% | [8] 96% | [9] 94.1% | [10] 94.3% | [11] 101% | [12] 94% | [13] 97.1% | [14] 91.8% | [15] 87% | [16] 79.4% | [17] 87.3% | [18] 77.4% | [19] 97.7% | [20] 101%

C#CCOc1nc(C)cc(C)c1C#N
inactive: [1] 104% | [2] 100% | [3] 99% | [4] 94.5% | [5] 106% | [6] 99.6% | [7] 104% | [8] 97.9% | [9] 103% | [10] 98.1% | [11] 96% | [12] 107% | [13] 79.6% | [14] 96.2% | [15] 98.1% | [16] 140% | [17] 98.9% | [18] 93.5% | [19] 97.4% | [20] 111%

CS(=O)(=O)c1ccc(Nc2nc(N[C@H]3CCCC[C@H]3N)nc3cc[nH]c(=O)c23)cc1
active: [3] -31.9% | [4] -12.9% | [5] -54.7% | [6] -22.8% | [8] -11.8% | [9] -5.02% | [13] 4.36% | [14] 4.85% | [15] 4.89% | [17] -40.1% | [18] -33.9% | [19] -10.7% | [20] 3.17%
inactive: [1] 14.4% | [2] 10.9% | [7] 31.4% | [10] 43.5% | [11] 102% | [12] 15.5% | [16] 14.2%

O=S(=O)(Nc1cccc(Cl)c1)c1ccc(-c2cnc(C3CC3)o2)cc1
inactive: [1] 20.4% | [3] 58.2% | [4] 23.3% | [5] 13.8% | [6] 51% | [7] 15.5% | [9] 63.8% | [10] 16.2% | [11] 23.9% | [14] 24.1% | [15] 22.9% | [16] 26.3% | [17] 16.4% | [18] 29.2% | [19] 35.4% | [20] 68.4%
active: [2] 9.52% | [8] -0.0211% | [12] 3.59% | [13] -25.8%

O=C1/C(=C\c2cccnc2)SC(=S)N1CCc1ccc(O)cc1
active: [13] -4.79%
inactive: [1] 16.6% | [2] 36% | [3] 79.6% | [4] 47.1% | [5] 25.1% | [6] 68.5% | [7] 94% | [8] 23.2% | [9] 38.9% | [10] 60.2% | [11] 19.2% | [12] 105% | [14] 82.5% | [15] 68.3% | [16] 42.2% | [17] 90.1% | [18] 59.9% | [19] 17.4% | [20] 71%

COc1cccc(-c2nn(-c3ccccc3)cc2-c2ccnc(NCCCNC(=O)c3ccccc3)c2)c1
active: [12] 8.81% | [17] 5.44%
inactive: [1] 64.7% | [2] 11.2% | [3] 57.5% | [4] 45.9% | [5] 63.3% | [6] 66.2% | [7] 51.5% | [8] 80.2% | [9] 40.7% | [10] 33.3% | [11] 33% | [13] 60.1% | [14] 70.4% | [15] 43.3% | [16] 26.2% | [18] 33.8% | [19] 66.1% | [20] 67.8%

COc1ccc(-c2nc(SC(C)C)nc(NNC(N)=S)c2C#N)cc1
inactive: [1] 77.7% | [2] 16.9% | [3] 51.7% | [4] 43.3% | [5] 63.7% | [6] 62.5% | [7] 55.2% | [8] 50.1% | [9] 82.7% | [10] 53.8% | [11] 23.6% | [12] 85% | [13] 32.3% | [14] 38% | [15] 52.8% | [16] 55.6% | [17] 28.9% | [18] 22.2% | [19] 40.2% | [20] 58.7%

COc1cccc2c1C(=O)c1c(O)c3c(c(O)c1C2=O)CC(O)(/C(C)=N/NC(=O)CCCCC(=O)N/N=C(\C)C1(O)Cc2c(O)c4c(c(O)c2C(OC2CC(N)C(O)C(C)O2)C1)C(=O)c1c(OC)cccc1C4=O)CC3OC1CC(N)C(O)C(C)O1 (stereo not given)
active: [1] -47.4% [5 µM] | [2] -51.8% [5 µM] | [3] -66.9% [5 µM] | [4] -2.21% [5 µM] | [5] -55.4% [5 µM] | [6] -31.3% [5 µM] | [7] -35.3% [5 µM] | [8] -41.8% [5 µM] | [9] -34.3% [5 µM] | [10] -57.1% [5 µM] | [12] -68.9% [5 µM] | [13] -67.7% [5 µM] | [14] -8.14% [5 µM] | [15] 2.32% [5 µM] | [16] -40.4% [5 µM] | [17] -89% [5 µM] | [18] -93% [5 µM] | [19] 1.34% [5 µM] | [20] -76.5% [5 µM]
inactive: [11] 13.8% [5 µM]

CC1=CN2C(=O)C3C4=C(CCCC4)SC3N=C2CN1c1c(C)cccc1C (stereo not given)
inactive: [1] 104% | [2] 45.8% | [3] 89.7% | [4] 83.9% | [5] 67% | [6] 89.1% | [7] 81.6% | [8] 96.7% | [9] 99.4% | [10] 96.6% | [11] 49.8% | [12] 84% | [13] 106% | [14] 104% | [15] 65% | [16] 63.4% | [17] 87.2% | [18] 66.4% | [19] 79.2% | [20] 110%

COc1ccc2c(c1)O/C(=C\c1cccc(OCC(=O)Nc3nc(C)c(C)s3)c1)C2=O
inactive: [4] 21.2% | [9] 88.5% | [11] 94.1% | [14] 88.5% | [17] 111% | [18] 81.7% | [20] 84.8%
active: [1] -96.2% | [2] -41.3% | [3] -54% | [5] -66.3% | [6] -55.4% | [7] -80.2% | [8] -78.9% | [10] -15.1% | [12] -29.9% | [13] -63.1% | [15] -64.5% | [16] -38.7% | [19] -68%

COc1cccc(-c2nc3sccn3c2-c2ccnc(NCCNS(=O)(=O)c3ccc(C(F)(F)F)cc3)c2)c1
inactive: [1] 49.4% | [2] 25.7% | [3] 42.2% | [4] 70.1% | [5] 34% | [6] 35.8% | [7] 27.7% | [8] 53.7% | [9] 39.2% | [10] 38.4% | [11] 33% | [12] 35.7% | [13] 38.1% | [14] 56.5% | [15] 42.1% | [16] 16.8% | [17] 14.9% | [18] 38.9% | [19] 46.3% | [20] 57.8%

Cc1ccc(N2CCN(C(=S)c3cccs3)CC2)cc1
inactive: [1] 108% | [2] 89.1% | [3] 100% | [4] 97.1% | [5] 111% | [6] 107% | [7] 103% | [8] 101% | [9] 101% | [10] 103% | [11] 96.3% | [12] 90.9% | [13] 94.3% | [14] 100% | [15] 96.3% | [16] 92.9% | [17] 95.2% | [18] 90.1% | [19] 116% | [20] 102%

CCN(CCNc1ccc(C)c2sc3ccccc3c(=O)c12)CC(C)(C)O
active: [2] -34.5% | [7] -17.6%
inactive: [1] 95.7% | [3] 89.1% | [4] 78% | [5] 74.7% | [6] 83.3% | [8] 78.9% | [9] 95.9% | [10] 73.2% | [11] 28.8% | [12] 39.2% | [13] 73.7% | [14] 78% | [15] 49.7% | [16] 71.4% | [17] 75.9% | [18] 53.6% | [19] 54.4% | [20] 79.6%

C=CC(=O)Nc1cccc(Oc2nccc(Nc3nnc(C4CC4)s3)n2)c1
inactive: [1] 94.5% | [2] 81.9% | [3] 111% | [4] 67.1% | [5] 86.1% | [6] 89.8% | [7] 104% | [8] 89.1% | [9] 105% | [10] 113% | [11] 91.5% | [12] 96.8% | [13] 71.4% | [14] 82.7% | [15] 94.1% | [16] 91.7% | [17] 89.5% | [18] 95.6% | [19] 89.6% | [20] 98.8%

From PubChem BioAssay (NCI)
